# Test results from PubChem BioAssay AID2315 (National Center for Advancing Translational Sciences (NCATS), 2010).
# About 27,000 (9.3%) of roughly 290,000 compounds were called active. For the sample, actives were picked, then their nearest neighbours and some compounds at random. Values without a mark were called inactive. Rule as the data show it: active = inhibition mostly above about 28% (no sharp cut-off); inactive = mostly below about 43%.
# Assay: A qHTS for Small Molecule Inhibitors of Shiga Toxin; as to inhibition: 0% is about no effect
# Details: Vero cells, Shiga toxin protein synthesis inhibition reporter; at 38.7 µM, stronger effect = higher value
row,SMILES,inhibition
1,COc1cc(NC(=O)CSc2ccc(-c3cccnc3)nn2)cc(OC)c1,15.3%
2,Cc1cc(N)n2nc(-c3ccc(C(C)(C)C)cc3)cc2n1,88.7% (active)
3,CC1CC(C)CN(C(=O)CCNC(=O)Cn2cnc3ccccc3c2=O)C1 (configuration not stated),-11.9%
4,Oc1ccc(Cl)cc1C1C=C(c2ccc3c(c2)OCO3)NC(c2ccc(F)c(Br)c2)N1 (configuration not stated),93.1% (active)
5,CN1C(=O)c2ccc(C(=O)Nc3ccc(Br)cn3)cc2C1=O,-3.25%
6,COc1ccccc1C(=O)OCC(=O)NCCNC(=O)COC(=O)c1ccccc1OC,-3.42%
7,CN(C)/C=C(/C(=O)c1ccccc1)S(=O)(=O)c1ccc(Cl)cc1,13.2%
8,COC(=O)CCNc1ccc2c(c1)OCCO2,155% (active)
9,O=Cc1cn(-c2ccccc2)nc1-c1ccccn1,16.4%
10,O=C(Nc1ccc2c(c1)C(=O)OC2)Nc1cccc2ccccc12,12.8%
11,Cc1ccc(SCCSc2ncccn2)cc1,38.6% (active)
12,CCC1(CC)NC(=O)N(CC(=O)OCC(=O)NC(=O)c2ccccc2)C1=O,19.1%
13,Cc1ccc2c(c1)c1ncnc(N3CCc4ccccc4C3)c1n2C,61.5% (active)
14,O=C(O)CCCN1C(=O)C2C3c4ccccc4C(c4ccccc43)[C@@H]2C1=O (some centres not stated),-10.8%
15,ONC(=Nc1ccccc1)c1ccccc1Cl,-18.8%
16,CNC(=O)c1csc(-c2ccccc2)n1,25.9%
17,COc1ccc(/C=C2\SC(=O)N(CCC(=O)NC3CCS(=O)(=O)C3)C2=O)cc1 (configuration not stated),65.1% (active)
18,Clc1ccc(CN2CCCCCC2)cc1Cl,-3.6%
19,COc1cc(C(=O)N[C@@H](C)C(=O)NCc2ccco2)cc(OC)c1OC,-3.33%
20,COc1ccc(Nc2nc(=O)[nH]nc2C)cc1,16.1%
21,O=C(/C=C/Nc1ccc(S(=O)(=O)Nc2cnc3ccccc3n2)cc1)c1cccnc1,44.7% (active)
22,Cn1c2ccc(F)cc2c2nnc(NN)nc21,-15%
23,CC(C)CNC(=O)C(=O)NCc1ccccc1,15.5%
24,CCn1nc(C(=O)OCC(=O)N2c3ccccc3CC2C)c2ccccc2c1=O (configuration not stated),-10.9%
25,CSc1ncccc1C(=O)OCc1ccc(Br)cc1,42% (active)

row,SMILES,inhibition
1,O=C(NCCCN1CCCCCC1)c1ccc(N2CCCC2=O)cc1,0.987%
2,Cc1ccc(NS(=O)(=O)c2ccc3c(c2)n(C)c(=O)c(=O)n3C)c(C)c1,-7.48%
3,CCn1c(=O)c2ccccc2n(CC(=O)N2CCCc3ccccc32)c1=O,-12.6%
4,CN(C(=O)c1cccc(OC2CCN(S(=O)(=O)N(C)C)CC2)c1)C1CCOC1 (configuration not stated),21.6%
5,CC(C)(C)OC(=O)CNC(=O)c1[nH]cnc1C(=O)N[C@@H](Cc1ccccc1)C(=O)OCc1ccccc1,7.26%
6,Cc1ccc2nc(-c3ccncc3)cc(C(=O)Nc3ccc4c(c3)OCCO4)c2c1,9.13%
7,CN(C)Cc1c(C#N)c2ccccc2n1C,-25%
8,Cc1cc(C(=O)Nc2c(C)n(C)n(-c3ccccc3)c2=O)cs1,-6.98%
9,CCCCc1nc2ccccc2c(=O)n1NC(=O)c1c(O)c2cccc3c2n(c1=O)CC3,28.4%
10,Cc1ccc(Nc2c(F)c(F)c(F)c(F)c2C(=O)O)c(C)c1,-5.02%
11,O=S(=O)(NCCc1csc(-c2ccccc2)n1)c1cccnc1,129% (active)
12,COc1cccc(NC(=O)c2ccc(Cn3cc([N+](=O)[O-])cn3)o2)c1,12.9%
13,Cc1ccc(NC(=O)c2cccs2)cc1S(=O)(=O)N(C)C,30%
14,Cc1ccc(CNC(=O)[C@@H](NC(=O)Cc2ccccc2)C(C)C)cc1,-12.1%
15,COC(=O)C(C)Oc1ccc2c(c1)O/C(=C\c1cccc(Br)c1)C2=O (configuration not stated),-4.67%
16,CCOc1ccc(N2CC(C(=O)NCc3ccccn3)CC2=O)cc1 (configuration not stated),-7.37%
17,COCCNC(=O)c1snc2ccc(Cl)cc12,51.4% (active)
18,CC1CC(C)CN(CCOc2cccc3ccccc23)C1 (configuration not stated),-12.3%
19,Cc1ccc2[nH]c(=O)c(CC(=O)O)c(-c3ccccc3)c2c1,1.65%
20,CN1CCN(CCNC(=O)Nc2ccccc2[N+](=O)[O-])CC1,24.3%
21,Cc1nc(/N=C(\N)NC(=O)NC2CCCCC2)nc2ccccc12,30.3% (active)
22,CC(=O)Oc1cccc(N2C(=O)C3CC=C(Cl)CC3C2=O)c1 (configuration not stated),-2.36%
23,CC1(C)Cc2c(cnn2-c2cccc(F)c2)C(NC(=O)c2cc[n+]([O-])cc2)C1 (configuration not stated),-5.88%
24,Cc1ccccc1Nc1nc(N)nc(CSc2nnc3ccccn23)n1,37.1%
25,O=C(CSc1nnc2n1CCCN2)c1ccccc1,53.5% (active)

row,SMILES,inhibition
1,O=CN1CCN(C2CC(=O)N(c3ccc4c(c3)OCO4)C2=O)CC1 (configuration not stated),19.5%
2,COc1ccc(C(=O)Nc2ccccc2C(=O)N2CCN(c3ccccc3)CC2)cc1,-6.97%
3,COc1ccccc1NC(=O)CCC(=O)N1CC(C)Oc2ccc(C)cc21 (configuration not stated),-1.25%
4,Nc1nc(Nc2ccccc2)nc(NCCO)c1[N+](=O)[O-],16.8%
5,Cc1nc2cc(NC(=O)NCc3ccccc3)ccc2o1,44.8% (active)
6,O=C1OC(/C=C/c2ccccc2)=NC/1=C/c1ccco1,-7.2%
7,COc1ccc2c3c(c(=O)oc2c1)C1O[C@](CCCCN2C(=O)c4ccccc4C2=O)(Cc2c1ccc1ccccc21)O3,inactive
8,Cc1cc(NC(=O)CCC(=O)N(CC(=O)NCC2CCCO2)c2ccccc2)no1 (configuration not stated),-9.61%
9,CCOc1cc(/C=N/NC(=O)CN2CCCCC2)ccc1O,-8.43%
10,Cc1cc(C)cc(OCC(=O)NC(C)c2ccccc2)c1 (configuration not stated),16.2%
11,CC(C)Cn1cnc2c1c(=O)n(CC(=O)NN)c(=O)n2Cc1ccccc1,-7.02%
12,Cc1cc(-n2cnc(-c3cn(C)nc3C)n2)no1,52.5% (active)
13,COc1ccc(C(=O)Cc2cnn(-c3ccccc3)c2)c(O)c1,104% (active)
14,COc1ccc(C2C3=C(CCCC3=O)N(CC(=O)O)C3=C2C(=O)CCC3)cc1,14.1%
15,CC(Oc1cccc(Cl)c1)C(=O)NC1CC(C)(C)NC(C)(C)C1 (configuration not stated),-11.3%
16,Cc1nn2c(c1-c1ccccc1)N=C(c1ccco1)CC2c1ccccc1 (configuration not stated),103% (active)
17,Cc1ccc(C)c(N2C(=O)CS/C2=N\NC(=O)c2ccccc2Cl)c1,-31.2%
18,CCC(C)c1ccc(NC(=S)NCc2ccccn2)cc1 (configuration not stated),56.9% (active)
19,O=C(O)C1CC=CC2CCN(C3CCCCC3)C(=O)C21 (configuration not stated),-9.66%
20,N#Cc1nc(COc2ccc(-c3ccccc3)cc2)oc1NCc1cccnc1,56.8%
21,Cn1c(CNc2nc(-c3ccccc3)cs2)nnc1SCC(=O)c1ccccc1,-0.789%
22,COc1cccc(S(=O)(=O)NCc2ccc(C(=O)NCc3ccccn3)cc2)c1,-7.83%
23,CCCc1cc(=O)[nH]c(SCC(=O)Nc2sc3c(c2C#N)CCCC3)n1,-2.72%
24,Cc1ccc(-c2nc(C)sc2CC(=O)O)cc1,-13.7%
25,Cc1ccc(-c2csc(NNC(=O)c3ccccc3)n2)cc1,1.14%

row,SMILES,inhibition
1,CC(C)(C)c1ccc(SCCc2ccncc2)cc1,69.1% (active)
2,COc1ccc(C(=O)NC2=NCCS2)c(OC)c1,42% (active)
3,CC(=O)c1ccc(S(=O)(=O)N2CCC(Oc3ccc(-n4cnnn4)cc3)CC2)cc1,-8.24%
4,O=[N+]([O-])c1cnc2ccc3ccccc3c2c1,27.3%
5,COc1ccccc1C1/C(=C(/O)c2ccc(C)cc2)C(=O)C(=O)N1Cc1ccco1 (configuration not stated),-8.56%
6,COc1ccc(-c2csc3ncnc(N4CCN(S(=O)(=O)c5ccccc5C#N)CC4)c23)cc1,-3.69%
7,CCCC1=Nc2cc(C(=O)NCCN3CCCC3)ccc2Sc2ccccc21,-5.59%
8,CCN1CCN(CCNC(=O)c2ccc3c(c2)NC(=O)/C(=C\c2ccc(OC)c(OC)c2)S3)CC1,-8.25%
9,CN1CCN(c2ccccc2NC(=O)COc2ccc(C3CCCCC3)cc2)CC1,16.9%
10,O=C(Nc1cccc(-c2nc3ccccc3[nH]2)c1)c1ccc(C(=O)Nc2cccc(-c3nc4ccccc4[nH]3)c2)cc1,62.5% (active)
11,CN1CCN(NC(=O)c2ccc(S(=O)(=O)N3CCCCCC3)cc2)CC1,-4.86%
12,Cc1ccc(CN2CCN(/N=C/c3ccco3)CC2)c(C)c1,11.6%
13,O=C(NCc1ccncc1)C(=O)NCC1OCCN1S(=O)(=O)c1ccc(Br)cc1 (configuration not stated),-17%
14,CN(C)CCn1c(=S)[nH]c2ccc(Cl)cc2c1=O,-8.18%
15,CCOC(=O)C1=C(c2ccccc2)NC(=O)NC1c1cc(OC)c(OC)cc1OC (configuration not stated),-5.08%
16,COc1ccc(C23NCCN2C(=O)c2ccccc23)cc1 (configuration not stated),-8.39%
17,COc1ccc(OCCC(=O)c2ccc(OC)cc2)cc1,-6.88%
18,Cc1ccc(C)c(OCCC(=O)OCC(=O)N2CCN(c3ccccc3)CC2)c1,-5.02%
19,COCCCNC(=S)N1CCN(c2nc(-c3cccc(OC)c3)cs2)CC1,21.1%
20,Cc1cc(C)c[n+](-c2nc3ccccc3nc2[N-]S(=O)(=O)c2cccs2)c1,1.54%
21,CC(CC(=O)O)C(=O)c1ccc(Cl)c([N+](=O)[O-])c1 (configuration not stated),-9.51%
22,O=C(N/N=C\C1CC=CCC1)c1ccc(Br)o1 (configuration not stated),67.4% (active)
